Only some compounds are listed: those with a hit (about 3% of all), similar ones and a draw of the others.
Nrf2 block – Nrf2 pathway inhibition. A549 ARE-Fluc reporter, luciferase luminescence, 18-24 h. Potency, µM (top dose mostly 46 µM), for inactives: at the highest dose activity change, negative = inhibition, most hits filed as inhibitors. actives 2.1% (n = 360,000). AID 504444; note: % is set by controls: 0 for no effect and ±100 for the full control effect; nearly all actives have a fitted effect of over 60% in size
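A549 ARE_Fluc cells (5000/well, 5% FBS OPTI-MEM) pre-incubated 2 h, then treated with compounds 18-24 h at 37C/5% CO2 in concentration-response. CellTiter-Fluor viability read first; BugLite luciferase luminescence after 15 min at room temperature gives Nrf2 activity.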
TrxR1 substrate – is turned over as a substrate by rat TrxR1; O89049; purified TrxR1 substrate turnover, NADPH consumption readout; Potency, µM (doses to about 114 µM), for the others: at the top dose activity change, negative = substrate turnover; actives 0.01% (n = 390,000); note: % is set by controls: 0 for no effect and ±100 for the full control effect; nearly all actives have a fitted effect of over 50% in size
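Rat TrxR1, dispensed at 90 nM, was prereduced with 400 uM NADPH (final) for 5 min at ~22 deg C, then incubated with compound 15 min before 400 uM selenite. A first-read NADPH fluorescence drop versus no-compound background flagged substrates.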
rTrxR1 inhibitor – blocks rat thioredoxin reductase 1 | recombinant rTrxR1, NADPH fluorescence consumption, selenite substrate | Potency, µM (series often up to 114 µM), inactives show at the top dose activity change, negative = inhibition, usual class: inhibitors | actives 1% (n = 390,000) | AID 588453; note: % is set by controls: 0 for no effect and ±100 for the full control effect; nearly all actives have a fitted effect of over 65% in size
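Rat TrxR1 (90 nM in the dispensed reagent) was pre-reduced with 400 uM NADPH for 5 min at room temperature, then incubated with compound for 15 min. After 400 uM selenite was added, NADPH fluorescence (Ex 340/Em 450 nm) was followed for 8 min.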
A549 tox – counter-screen for Nrf2 inhibitors: cytotoxicity in A549 cells. Potency, µM (titrated, usually from 46 µM), without a hit: top-dose activity change, negative = cytotoxicity, actives largely listed as inhibitors. AID 504648. A549 ARE-Fluc cells, CellTiter-Fluor viability, 18-24 h. actives 0.16% (n = 390,000); note: % is set by controls: 0 for no effect and ±100 for the full control effect
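A549 ARE-Fluc cells in 5% FBS OPTI-MEM, 5000 cells/well, rested 2 h then exposed to compounds in concentration-response for 18-24 h at 37 °C. Viability by CellTiter-Fluor fluorescence (Ex 405/Em 525) after 30 min; luciferase luminescence (BugLite, 15 min, RT) read afterwards.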
Nrf2 ARE act – activates Nrf2 signaling. AREc32 ARE-luciferase reporter (MCF7-derived line), luminescence, 24 h. Potency, µM (highest dose often 46.1 µM), for inactives: at the highest dose activation, actives largely listed as activators. actives 0.31% (n = 410,000); note: % of control where 0% means no effect; nearly all actives have a fitted effect of over 65% in size
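Quantitative high-throughput format: AREc32 reporter cells, 1000 per well, received compound by pin transfer and were incubated 24 hr at 37 deg C, 5% CO2, before Steady-Glo luminescence detection.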
GALK inhibitor – galactokinase (human) inhibition; P51570; Potency, µM (highest dose often 57.5 µM), for the others: at the top dose activity change, negative = inhibition, most hits filed as inhibitors; Purified GALK, Kinase-Glo residual ATP luminescence; actives 0.007% (n = 270,000); note: % is set by controls: 0 for no effect and ±100 for the full control effect
Target sequence (P51570 whole entry, looked up): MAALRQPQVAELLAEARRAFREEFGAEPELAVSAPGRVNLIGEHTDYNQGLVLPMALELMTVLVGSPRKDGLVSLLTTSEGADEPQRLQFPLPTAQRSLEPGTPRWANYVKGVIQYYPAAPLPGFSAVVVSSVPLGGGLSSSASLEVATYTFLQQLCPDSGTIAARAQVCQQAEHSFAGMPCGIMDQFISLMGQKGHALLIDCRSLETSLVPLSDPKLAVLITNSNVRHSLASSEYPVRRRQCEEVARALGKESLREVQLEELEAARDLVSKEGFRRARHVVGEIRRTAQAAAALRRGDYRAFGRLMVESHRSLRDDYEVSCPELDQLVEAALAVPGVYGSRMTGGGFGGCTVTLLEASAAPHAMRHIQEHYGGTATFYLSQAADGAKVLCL
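The enzyme phosphorylates galactose (100 uM) using ATP (35 uM); inhibition is detected as higher residual ATP, quantified by bioluminescence after 1 h reaction at room temperature, pH 8.0.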
Active calls of the source: *; ? = inconclusive; . = no result given; [ ] = another dose, or the depositor's remark. Calls come from the whole dose curve; as a rule, active = well fitted curve in the direction sought with a large enough effect; inconclusive = small, poorly fitted or top-dose-only effect, or another doubt; inactive = no such curve, though single readings can be large; an effect the other way counts as inactive or inconclusive. Potency is the fitted concentration of half-maximal effect.

SMILES	Nrf2 block	TrxR1 substrate	rTrxR1 inhibitor	A549 tox	Nrf2 ARE act	GALK inhibitor
COc1ccc(C(=O)CC(Nc2ccc([N+](=O)[O-])cc2)c2ccc(Cl)cc2)cc1 (stereo not given)	6.5µM*	-10%	5%	?	1%	0%
COc1ccc(-c2ccnc3c(C(=O)O)cnn23)cc1	0%	19%	5%	-7%	1%	-1%
CCOC(=O)C1=C(O)c2ccccc2C(=O)/C1=C\c1ccc(C)cc1	?	-18%	11µM*	?	9%[9.22 µM]	-1%
Cc1ccc(-c2cc(C(F)(F)F)c(C#N)c(SCCC#N)n2)o1	7%	12%	-18%	-2%	7.1µM*	-1%
CN(CC1CCCO1)S(=O)(=O)c1ccc(C(=O)Nc2nc(-c3ccccn3)cs2)cc1 (stereo not given)	5.2µM*	-6%[57.1 µM]	3%[57.1 µM]	?	2%	-1%
O=Cc1ccc(Sc2nnc(-c3ccccc3)o2)c([N+](=O)[O-])c1	-12%	10%	5µM*	2%	?	1%
CCOc1ccc2[nH]c(=O)c(C(c3nnnn3Cc3ccco3)N3CCN(C)CC3)cc2c1 (stereo not given)	7%	22%[57.1 µM]	4%[57.1 µM]	-4%	0%	1µM*
Nc1cc(-c2ccc(Br)cc2)nn1S(=O)(=O)c1ccccc1	3%	-1%	15%	-1%	0%	0%
Cc1cc(C)cc(NC(=O)CN2CCCN(S(=O)(=O)c3ccc(Br)s3)CC2)c1	?	-9%	?	?	3%	0%
O=C(CCNc1ccc(Cl)cc1)c1cccs1	23%	-5%	?	-1%	?	-2%
COc1ccc(NC(=O)CSc2nc3c([nH]c4ccccc43)c(=O)n2-c2ccccc2)c(OC)c1	.	1%[57.1 µM]	19%[57.1 µM]	-4%	4%	.
CCCCCC(=O)N(O)C1CC(=O)N(c2ccccc2)C1=O (stereo not given)	10%	-21%[57.1 µM]	3.5µM*	1%	14%	3%
O=C(CN1CC(=O)Oc2ccccc21)OCC(=O)c1ccc(Br)cc1	-23%	-5%	-22%	?	13µM*	.
O=C(O)Cc1ccc2ccc3ccccc3c2c1	6%	10%	15%	3%	3%	.
COc1ccc(CCNC(=O)c2ccc(CN3CCC(Cc4ccccc4)CC3)cc2)cc1	7%	-4%	1%	15%	0%	1%
CCSc1nnc(-c2ccc(Cl)cc2Cl)o1	?	-5%	13%	17%	?	2%
COc1cccc(OCC(=O)Nc2ccccc2-c2ccccc2)c1	-23%	-28%[57.1 µM]	9%[57.1 µM]	6%	1%	0%
CCOc1nc(C#N)nc(N2CCCCC2)n1	16µM*	5%[11.4 µM]	15%[11.4 µM]	-20%	5%	2%
CCCN1CNc2c(c(=O)[nH]c(=S)n2CCc2ccc(C)cc2)C1	7%	-6%	-13%	16%	.	.
CNC(=S)N1CCN(S(=O)(=O)c2ccc3ccccc3c2)CC1	23µM*	-15%	17%[57.1 µM]	2%	2%	-3%
O=C(NCc1ccc(Cl)cc1)C1CCCN(c2ncnc3onc(-c4ccc(F)cc4)c23)C1 (stereo not given)	-10%	4%	18%	-4%	0%	.
CCc1ccc(CNc2ccc(N3CCN(C(C)=O)CC3)cc2)cc1	16µM*	4%	-8%	?	6%	1%
CCc1ccc(-c2cc(C(F)(F)F)n3nc(C(=O)Nc4cnn(Cc5ccc(C)cc5)c4)cc3n2)s1	8.2µM*	8%	-1%	26µM*	0%	2%
COC(CNC(=O)c1ccc2nc(-c3ccccc3)c(-c3ccccc3)nc2c1)OC	16µM*	48%[57.1 µM]	36%[57.1 µM]	-15%	0%	5%
CC(/C=C1\SC(=O)N(CCCC(=O)O)C1=O)=C\c1ccccc1	2.3µM*	-8%[11.4 µM]	-3%[11.4 µM]	-1%	-3%	0%
SMILES	Nrf2 block	TrxR1 substrate	rTrxR1 inhibitor	A549 tox	Nrf2 ARE act	GALK inhibitor
CN(c1ccc(F)cc1)S(=O)(=O)N1CCCC(C(=O)NCc2cccc(Br)c2)C1 (stereo not given)	-76%	-2%	19%	-4%	0%	.
CN(C)c1ccc(CNC(=O)C2CCC(CNc3c(N4CCCCC4)c(=O)c3=O)CC2)cc1 (stereo not given)	5%	-2%	11%	-7%	0%	5%
COCCCNC(=O)c1c(NC(=O)c2nc(S(C)(=O)=O)ncc2Cl)sc2c1CCCC2	17%	6%	1.8µM*	-4%	6%	.
CC(=O)c1cccc(NC(=O)CN2C(=O)CN(C)C(=O)c3ccccc32)c1	.	-3%[57.1 µM]	12%[57.1 µM]	7%	0%	.
COc1cc2c(O)c3c(c(-c4ccc5c(c4)OCO5)c2cc1OC)C(=O)OC3	?	22%	28%	18µM*	6%	3%
Cc1cc(Cl)ccc1OCC(=O)N1CCC(c2nc3ccccc3s2)CC1	?	-1%	27%	-24%	0%	.
Cc1ccc(OCC(=O)Nc2cccc(-c3nc4ccccc4s3)c2)cc1	?	-3%	27%	-9%	8%	.
COc1ccc(CCNS(=O)(=O)c2ccc(F)c(C(=O)Nc3ccc(Cl)cc3)c2)cc1OC	.	-6%[57.1 µM]	-3%[57.1 µM]	-1%	5%	.
O=C(O)c1cc2cccc([N+](=O)[O-])c2[nH]1	.	-5%	-6%	.	.	.
CNC(=O)c1c(C)[nH]c(=S)c(C#N)c1-c1ccco1	11%	1%	13µM*	10%	0%	0%
Cc1cccc(-c2nc(CSCC(=O)N3CCN(c4ccccn4)CC3)c(C)o2)c1	21µM*	9%	7%	-9%	0%	-1%
O=C(NP(=O)(N1CCCC1)N1CCCC1)C1=C(N2CCOCC2)/C(=C/c2cccc([N+](=O)[O-])c2)CC1	3%	6%[57.1 µM]	-17%[57.1 µM]	-1%	4%	3%
CCOc1ccc(CNC(=O)CN2N=C(c3ccccc3)CCC2=O)cc1OC	.	4%[57.1 µM]	?	-2%	0%	.
CCc1ccc(CNC(=O)Cn2nc(C)n3c(cc4cc(C)ccc43)c2=O)cc1	7%	6%	23%	1%	-1%	.
CC1=C(CC(=O)O)c2cc(F)ccc2/C1=C\c1ccc(S(C)(=O)=O)cc1	.	9%[57.1 µM]	15%[57.1 µM]	.	.	.
CCOC(=O)C1=C(C)N=C2c3ccccc3C(=O)C2C1c1ccc(Cl)cc1 (stereo not given)	?	-4%[57.1 µM]	-16%[57.1 µM]	16µM*	8%	.
Cc1cccc(-c2nc(SCC(=O)Nc3ccc4c(c3)OCO4)c(-c3ccccc3)[nH]2)c1	?	-2%	-5%	?	-1%	.
NN/C(=C\[N+](=O)[O-])Nc1ccccc1	?	0%	16µM*	2%	11%	11%
CCCCN(C)CCNC(=O)c1cc2cc3ccc(OC)cc3nc2o1	-10%	606%	45µM*	0%	5%	3%

Compound activity as filed in PubChem BioAssay.
